According to PubChem BioAssay AID1619 (SRMLSC, 2009):
Out of some 220,000 compounds screened, about 830 (0.38%) were called active.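 How the source made its calls: active means compound inhibiting the enzyme by more than half at any dose during confirmatory dose-response retesting; inconclusive means strong single-dose inhibitors picked by rank but not retested; inactive means the rest.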 The list is a sample of the results. Entries with a potency or affinity are not part of this list.

Target: Leucine aminopeptidase (Plasmodium falciparum (isolate 3D7)) (UniProt Q8IL11)
Sequence (Q8IL11 whole entry, looked up): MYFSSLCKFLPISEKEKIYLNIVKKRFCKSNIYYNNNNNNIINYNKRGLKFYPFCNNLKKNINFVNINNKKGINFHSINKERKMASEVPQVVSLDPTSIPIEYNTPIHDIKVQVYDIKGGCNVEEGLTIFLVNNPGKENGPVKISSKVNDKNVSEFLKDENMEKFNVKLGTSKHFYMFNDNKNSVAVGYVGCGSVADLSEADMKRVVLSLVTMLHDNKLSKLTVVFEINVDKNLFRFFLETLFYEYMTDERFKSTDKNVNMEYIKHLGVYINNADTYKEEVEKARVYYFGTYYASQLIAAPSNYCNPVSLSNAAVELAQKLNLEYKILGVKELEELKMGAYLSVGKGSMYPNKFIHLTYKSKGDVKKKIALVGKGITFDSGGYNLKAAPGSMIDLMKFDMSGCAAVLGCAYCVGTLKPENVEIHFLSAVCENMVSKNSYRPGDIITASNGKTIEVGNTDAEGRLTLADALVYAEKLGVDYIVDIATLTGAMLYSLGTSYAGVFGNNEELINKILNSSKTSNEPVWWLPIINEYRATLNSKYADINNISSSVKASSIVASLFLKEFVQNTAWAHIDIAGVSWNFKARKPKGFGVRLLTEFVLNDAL
Test: P. falciparum M17LAP inhibitors, primary screen, biochemical, fluorogenic H-Leu-NHMec substrate, 1536-well (AID 1619);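 further: plate controls were full reaction with DMSO carrier for no effect and no enzyme background for full effect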
Details: recombinant M17LAP, H-Leu-NHMec fluorogenic kinetic assay; at 30 µM; stronger effect = higher value

inhibition, inactive:
Oc1ccc(-c2nc(-c3ccc(O)c(O)c3)cs2)cc1 25.6%, COc1cc(-c2csc(C)n2)ccc1O -9.57%, Cc1cc(Cl)cc(Cl)c1OCCCCN(C)C 1.1%, Cn1c(NC(=O)/C=C/c2ccccc2)cc(=O)n(C)c1=O 9.82%, COc1ccc(/C=C/C(=O)Nc2cc(=O)n(C)c(=O)n2C)cc1 50.5%, CCCCC(CC)CNC(=O)/C=C/c1ccc(F)cc1 (configuration not stated) 9.03%, COc1ccc(S(=O)(=O)Nc2ccc3c(c2)OCCO3)cc1Cl -0.34%, O=C1CC(CSc2ccc(Cl)cc2)=NN1 7.98%, Cc1cc(SCC2=NNC(=O)C2)c(Cl)cc1Cl 3.5%, O=C(O)COc1ccc(Cl)cc1CO 20%, CCOC(=O)C1=C(C)N(C)C(C)=C(C(=O)OCC)C1c1ccc(C(=O)OC)cc1 3.78%, CC(C)NC(=O)NC(=O)COc1c(F)c(F)cc(F)c1F -8.9%, CCc1ccc(NC(=S)Nc2ccc3cn[nH]c3c2)cc1 11.2%, CCNC(=S)Nc1ccc2cn[nH]c2c1 14.6%, CC(c1ccon1)N(C)Cc1cn(C)nc1-c1cccc(Cl)c1 (configuration not stated) -1.33%, CN(C)c1ccc(/C=C2\CCC/C(=C\c3ccccc3)C2=O)cc1 5.08%, O=C1/C(=C/c2ccncc2)CCC/C1=C\c1ccncc1 -3.28%, COc1ccc(CC(=O)Nc2cc(S(=O)(=O)N3CCOCC3)ccc2N2CCOCC2)cc1 2.63%, CC(=O)Nc1ccc(CC(=O)O)cc1 -5.89%, O=C(Nc1cccc([N+](=O)[O-])c1)Nc1cccc([N+](=O)[O-])c1 -0.88%, COC(=O)c1cccc(NC(=O)Nc2ccc(Cl)cc2)c1 2.56%, O=C(Nc1ccccc1)Nc1cccc(Cl)c1 15.7%, O=C(Nc1cccc(Cl)c1)Nc1cccc(C(=O)O)c1 -7.66%, O=C(Nc1ccc(OC(F)(F)F)cc1)Nc1cccc([N+](=O)[O-])c1 2.58%, COc1ccc(NC(=O)Nc2ccc(CC(=O)O)cc2)cc1 2.73%, O=C(Nc1cccc(Cl)c1)Nc1cccc(Cl)c1 1.69%, O=C(COc1ccc(S(=O)(=O)N2CCCCC2)cc1)NC1CCCCC1 0.02%, O=C(NC(Cc1ccccc1)C(=O)O)/C(=C\c1ccccc1F)NC(=O)c1ccccc1 (configuration not stated) 32.3%, O=C(NCc1ccco1)c1ccc(F)c(S(=O)(=O)N2CCCCC2)c1 8.34%, C#CCOc1nc(OCC#C)nc(OCC#C)n1 -14.6%, CC(C)(C)[C@@H]1C=C(C(=O)N2CCOCC2)O[C@H](OCc2ccc(CO)cc2)C1 0.65%, COc1ccccc1CNC(=O)COC(=O)Cc1c(F)cccc1Cl -4.41%, CC(C)C(=O)Nc1ccc(NC(=S)NC(=O)c2cc3ccccc3o2)cc1 -4.08%, COc1ccc(OC)c(NC(=S)N(CCc2c(C)[nH]c3ccc(C)cc23)Cc2cccs2)c1 3.79%, Cc1csc(NC(=O)c2cc(=O)[nH]c3ccc(S(=O)(=O)N4CCOCC4)cc23)n1 -22.8%, COc1ccc(/C=N/NC(=O)CC(=O)N/N=C/c2ccc(OC)cc2)cc1 14.7%, CSc1nc(C)cc(SCC(=O)N/N=C/c2ccccc2)n1 -5.92%, O=C(CSc1nc2ccccc2o1)N/N=C/c1ccccc1 17.4%, COc1ccc(/C=N/NC(=O)CSCC(=O)Nc2ccccc2)cc1 -7.59%, Cc1cc(C(=O)Nc2ccccc2N2CCOCC2)ccc1[N+](=O)[O-] 8.21%, O=C(c1ccc(CN2CCOCC2)cc1)N1CCN(c2ccccc2)CC1 3.18%, Cc1ccc(C)c(NC(=O)c2ccc(S(=O)(=O)C(F)F)cc2)c1 -0.05%, COc1ccccc1N1CCN(C(=O)c2cc(C(C)(C)C)oc2C)CC1 13.9%, O=C1OCCC1Sc1nc2ccccc2c(=O)n1-c1ccc(F)cc1 (configuration not stated) -2.24%, CCC1=Nc2cc(C(=O)O)ccc2Sc2ccc(Cl)cc21 7.99%, Cc1ccc(C(=O)NC(Cc2c[nH]c3ccccc23)C(=O)O)cc1 (configuration not stated) 17.6%, CCOc1ccccc1Nc1nnc(SCC(=O)Nc2ccc3[nH]c(=O)[nH]c3c2)s1 -4.13%, CCOc1ccccc1Nc1nnc(SCC(=O)Nc2cc(C)on2)s1 -0.81%, Cc1ccc(C)c(OCC(=O)NC(Cc2c[nH]c3ccccc23)C(=O)O)c1 (configuration not stated) -8.94%, CC(C)C(=O)Nc1nc2c(c(=O)[nH]1)CCCC2 3.8%, CCc1n[n+](CC(=O)c2ccccc2)c(N)s1 -0.05%, COc1ccc(-c2[nH]ncc2/C=C(/C#N)C(=O)NC2CCCCC2)cc1 0.03%, COc1ccc(-c2[nH]ncc2/C=C(/C#N)C(=O)NC2CCCCCC2)cc1 -2.26%, O=C(c1cc(-c2ccccc2)on1)N1CCN(Cc2ccc3c(c2)OCO3)CC1 -6.81%, CCc1ccccc1NC(=O)CSc1ccsc1[N+](=O)[O-] 6.13%, Cc1ccccc1NC(=O)CSc1ccsc1[N+](=O)[O-] 8.37%, Cc1cccc(C(=O)N2CCCCCC2)c1[N+](=O)[O-] -0.16%, CCN1CCN(CC(O)COCc2ccccc2)CC1 (configuration not stated) 8.64%, CCCN(C(=O)/C=C/c1ccco1)c1c(N)n(Cc2ccccc2)c(=O)[nH]c1=O 12.1%, Cc1nn(C(C)C(=O)NC2C(=O)N3C(C(=O)O)=C(CSc4nnnn4C)CSC23)cc1Cl (configuration not stated) 48.7%, Cn1nnnc1SCC1=C(C(=O)O)N2C(=O)C(NC(=O)C3CC3c3ccccc3)C2SC1 (configuration not stated) 20.4%, COc1ccc(Cn2cnc3c([N+](=O)[O-])c(C)c(C)cc32)cc1 16.7%
